# Screen size: about 360,000 compounds; about 25,000 (6.9%) were called active. Another 9% or so got no clear call; they are omitted. Calls follow the shape of the dose curve; as a rule, active = well fitted inhibition curve with a large enough effect; inconclusive = small, poorly fitted or top-dose-only effect; inactive = flat fitted curve, though single readings scatter. Shown is part of a subset that was picked to be rich in actives. Entries that show only a call come without a potency.
# Molecular target: Luciferin 4-monooxygenase (Photinus pyralis) (UniProt P08659)
# Experiment: qHTS profiling assay for firefly luciferase inhibitor/activator using purifed enzyme and Km concentrations of substrates (counterscreen for miR-21 project); also: nearly all actives have a fitted effect of over 55% in size
# Conditions: purified FLuc, luminescence inhibition; series mostly up to 57.5 µM
# Procedure, shortened: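 Purified P. pyralis luciferase, 10 nM final, with Km-level 10 uM D-luciferin and 10 uM ATP in 50 mM Tris acetate pH 7.5, 10 mM Mg acetate, 0.01% Tween-20, 0.05% BSA; 6-point qHTS titration about 60 µM downward; luminescence read.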
# Potency is read from the fitted curve at half-maximal effect.
# Chain of Luciferin 4-monooxygenase (Photinus pyralis) (P08659 whole entry, looked up): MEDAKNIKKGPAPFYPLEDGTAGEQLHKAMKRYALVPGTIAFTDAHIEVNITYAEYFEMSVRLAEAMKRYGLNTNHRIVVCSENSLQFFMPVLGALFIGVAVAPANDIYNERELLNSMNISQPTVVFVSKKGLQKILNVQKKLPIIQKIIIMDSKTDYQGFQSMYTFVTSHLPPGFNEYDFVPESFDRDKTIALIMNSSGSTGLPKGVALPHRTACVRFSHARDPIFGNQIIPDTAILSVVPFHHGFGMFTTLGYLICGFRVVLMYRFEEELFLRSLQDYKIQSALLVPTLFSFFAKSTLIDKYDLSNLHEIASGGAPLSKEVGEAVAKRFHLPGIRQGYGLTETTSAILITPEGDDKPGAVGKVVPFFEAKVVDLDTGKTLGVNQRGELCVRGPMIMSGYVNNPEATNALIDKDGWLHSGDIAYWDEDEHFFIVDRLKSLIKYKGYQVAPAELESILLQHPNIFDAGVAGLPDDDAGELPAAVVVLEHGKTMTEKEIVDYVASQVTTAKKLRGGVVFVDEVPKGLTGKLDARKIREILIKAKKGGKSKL
row,Compound,Potency
1,COc1ccccc1C1=Nc2cccc3cccc(c23)N1,16.9 µM (active)
2,Cc1ccc(C(=O)NCCSc2c(C)[nH]c3ccccc23)cc1C,inactive
3,COc1ccc2oc(C(=O)NCc3ccco3)c(C)c2c1,16.9 µM (active)
4,O=C(NCCc1ccccc1)c1cnc2sc(N3CCCC3)nn2c1=O,inactive
5,CCN(CC(=O)NCc1ccc(Cl)cc1)C(=O)c1c(C)noc1C,inactive
6,CCc1ccc(CN(Cc2ccco2)C(=O)c2ccccc2Cl)cc1,inactive
7,CSc1ccc(NC(=O)/C=C/C(=O)O)cc1,inactive
8,O=C(COc1ccc(S(=O)(=O)Nc2cccc(C(F)(F)F)c2)cc1)N1CCOCC1,inactive
9,CSc1c(SCc2ccccc2)cnn(Cc2ccccc2)c1=O,inactive
10,Oc1cc(O)c2c(c1)OC(c1ccc(O)c(O)c1)C(O)C2 (configuration not stated),inactive
11,CCOc1ccc(N(CC)S(=O)(=O)N2CCCC(C(=O)NCc3ccc(SC)cc3)C2)cc1 (configuration not stated),inactive
12,COc1cc(OC)c(NC(=O)c2cc(S(=O)(=O)N3CCCC3)cn2C)cc1Cl,inactive
13,CC(C)(C)OC(=O)N1CCC(C(=O)NNC(=O)c2ccc(Cl)cc2Cl)CC1,inactive
14,CCS(=O)(=O)c1ncc(N(Cc2ccc(F)cc2)Cc2ccco2)c(C(=O)Nc2cc(C)ccc2C)n1,inactive
15,COCc1nc2ccccc2n1Cc1ccccc1Br,inactive
16,CCC(C)Sc1nnc(-c2c[nH]c3ccccc23)n1CCOC (configuration not stated),inactive
17,CCOc1ccc(N(Cc2ccccc2)C(=O)c2nc(S(C)(=O)=O)ncc2Cl)cc1,inactive
18,O=C(Nc1ccccc1N1CCCCC1)c1ccc2nccnc2c1,inactive
19,Cc1cccc(C)c1-n1c(C)cc(/C=C2\C(=O)NN(c3ccccc3)C2=O)c1C,3.38 µM (active)
20,O=C(NCc1cccs1)c1ccc2c(c1)ncn2C1CCCC1,19 µM (active)
21,CCN(CC)S(=O)(=O)c1ccc(C(=O)N=c2sc3cccc(OC)c3n2C)cc1,inactive
22,COc1ccccc1N1CCN(C(=O)CSc2nnc(-c3ccoc3C)o2)CC1,inactive
23,N=c1c2c(-c3ccccc3)c(-c3ccccc3)n(Cc3ccccc3)c2ncn1CCCO,inactive

row,Compound,Potency
1,O=C(c1cc(-c2ccc(Cl)s2)nc2ccccc12)N1CCOCC1,23.9 µM (active)
2,CC(=O)Nc1ccc(/C=N/NC(=O)c2cccs2)cc1,12 µM (active)
3,Cn1nnc2c(N3CCN(c4ccccc4)CC3)ncnc21,inactive
4,CCN1CCN(C(=O)CSc2ccc(C)cc2)CC1,inactive
5,CC(=O)c1cccc(NC(=S)N2CCCC2)c1,inactive
6,O=C(CN1CCCCC1)Nc1ccccc1C(=O)NC1CC1,inactive
7,CCOc1ccc(Nc2nc3c(S(=O)(=O)c4cccc(Cl)c4)nnn3c3ccsc23)cc1,inactive
8,CSc1cc(C)n(-c2ccccc2C)c(=S)c1C(C)=O,inactive
9,COc1ccc(CCNC(=O)c2ccc(CSCc3ccc(C)cc3)o2)cc1OC,inactive
10,Cc1ccc(Nc2nc(Cl)c(C=O)s2)cc1,12 µM (active)
11,Cc1ccc(OCc2cc(C(=O)N(C)CCc3ccccc3)no2)cc1C,23.9 µM (active)
12,COc1cccc(NC(=O)CSC2=Nc3ccccc3C3=NC(CC(=O)NC4CCCCC4)C(=O)N23)c1 (configuration not stated),inactive
13,O=C(CSc1nnc(CNC(=O)c2ccccc2)n1-c1ccc(F)cc1)Nc1ccccc1F,inactive
14,O=C(/C=C(O)/C=C/c1ccc(O)cc1)/C=C/c1ccc(O)cc1,inactive
15,O=C(NCc1cccs1)c1cc(-c2ccccn2)nc2ccc(Br)cc12,inactive
16,COc1ccc(S(=O)(=O)NC(C)C(=O)N2CCCCCC2)cc1 (configuration not stated),inactive
17,COc1ccc(C2=NC(c3ccncc3)=Nc3ccc(Br)cc3N2)cc1,inactive
18,COc1cccc(NC(=O)C(=O)c2cn(CC(=O)N3CCOCC3)c3ccccc23)c1,5.36 µM (active)
19,N#Cc1c(-c2ccccc2)cc(-c2ccccc2)nc1SCC(=O)O,inactive
20,CCn1cc(C(=O)OCC(=O)Nc2cc(C)cc(C)c2)c(=O)c2ccc(C)nc21,inactive
21,O=C(COc1ccccc1)OCc1cc(=O)n2nc(-c3cccs3)sc2n1,inactive
22,Cc1ccc(C)c(OCC(=O)NNC(=O)C2CCC2)c1,inactive
23,CCCN(CCC)CCNC(=O)c1ccc2c(c1)NC(=O)C(CS(=O)(=O)Cc1cccc(Br)c1)N2 (configuration not stated),inactive

row,Compound,Potency
1,COC(=O)c1cc(Oc2ccc(S(=O)(=O)N3CCOCC3)cc2[N+](=O)[O-])cc(C(=O)OC)c1,inactive
2,Cc1ccc(-n2nc(N)c3c(=O)oc(N(C)C)nc32)cc1,inactive
3,Cc1cc(Cl)c2oc(C(=O)N3CCC(O)(c4ccccc4)CC3)c(C)c2c1,inactive
4,COc1ccc(CN2C(=O)C(NC(=O)c3cccc(C)c3)(C(F)(F)F)N=C2c2ccccc2)cc1 (configuration not stated),inactive
5,COc1ccccc1NC(=O)c1ccc(N2CC3CC(C2)c2cccc(=O)n2C3)c(NC(=O)c2cccnc2)c1 (configuration not stated),inactive
6,Cc1cccc(NC(=O)Cn2cc(S(=O)(=O)Cc3ccccc3Cl)c3ccccc32)c1,inactive
7,N#CC(=C1SC=CS1)c1nc(-c2ccccc2)cs1,7.57 µM (active)
8,COc1cccc(C(=O)N2CCC(n3nccc3NC(=O)C3CCOC3)CC2)c1 (configuration not stated),inactive
9,COc1ccc(-n2c(=O)c3sc4ccccc4c3n(CC(=O)Nc3cccc(C)c3)c2=O)cc1,inactive
10,Cc1cc(Cl)ccc1OCC(=O)N(Cc1ccc(N(C)C)cc1)C1CCS(=O)(=O)C1 (configuration not stated),inactive
11,COc1cc2ccccc2cc1C(=O)Nc1nc(C)c(C(C)=O)s1,4.78 µM (active)
12,CC(=O)Nc1ccc(NC(=O)CCCNC(=O)c2ccc(Cl)cc2)cc1,inactive
13,COC(=O)C(NS(=O)(=O)c1ccc(F)cc1)c1ccccc1 (configuration not stated),inactive
14,CCOc1ccc(C(C(=O)NCCOC)N(CCOC)C(=O)CCC(=O)Nc2ccccn2)cc1 (configuration not stated),inactive
15,Oc1ccc(N=Cc2c(O)ccc3ccccc23)cc1,16.9 µM (active)
16,CC(=O)N/C(=C\c1ccc(F)cc1)C(=O)NC(Cc1ccccc1)C(=O)O (configuration not stated),inactive
17,Cc1ccccc1OCCC(=O)OCC(=O)NCCc1ccc(S(N)(=O)=O)cc1,inactive
18,CCCCC(=O)Nc1nnc(S(=O)(=O)N(C)Cc2ccco2)s1,inactive
19,CCCCCc1ccc(-c2ccc(C(=O)O)cc2)nc1,0.675 µM (active)
20,Cc1cc(/C=N/Nc2ccc([N+](=O)[O-])cn2)c(C)n1-c1cccc(C(=O)O)c1,inactive
21,O=C(c1ccc(F)cc1)n1cc(C(=S)N2CCOCC2)c2ccccc21,inactive
22,COc1cc(/C=N/NC(=O)c2ccoc2C)ccc1OCCN1CCCCC1,inactive
23,CCNC(=O)CC1C(=O)N(c2ccc(F)cc2)C(=O)N1Cc1ccc(C)cc1 (configuration not stated),inactive

row,Compound,Potency
1,COc1ccc(NS(=O)(=O)c2cc(NC(=O)COc3ccccc3F)ccc2OC)cc1,inactive
2,CCC(CC)c1nn2cc(-c3ccccc3)nc2s1,0.269 µM (active)
3,O=C(CCNC(=O)c1ccc(Br)cc1)Nc1cccc(S(=O)(=O)N2CCCCC2)c1,inactive
4,O=C(O)c1ccc(/C=C2\SC(=S)N(NC(=O)c3ccc(Br)cc3)C2=O)cc1,inactive
5,COc1ccc(NC(=O)CSc2nc3ccccc3c(=O)n2C)cc1,inactive
6,CCC(=O)Nc1cccc(-c2nc3cc(C)ccc3o2)c1,2.69 µM (active)
7,COc1ccc(NS(=O)(=O)c2cc(NC(=O)/C=C/c3cc(OC)c(OC)c(OC)c3)ccc2N2CCCCC2)cc1,inactive
8,CCOC(=O)c1ccc(NC(=O)Cc2cccs2)cc1,15.1 µM (active)
9,Cc1cc(C)n2nc(C(=O)Nc3cccc(S(=O)(=O)N4CCOCC4)c3)nc2n1,inactive
10,CCC(=O)c1ccc(OCC(=O)Nc2ccc(N3CCCCC3)cc2)cc1,inactive
11,O=C(CCNS(=O)(=O)c1ccccc1C(F)(F)F)Nc1ccncc1,inactive
12,COc1ccc(-c2cn3c(n2)sc2cc(C(=O)Nc4ccc(F)cc4)ccc23)cc1,inactive
13,N#Cc1nc(/C=C/c2ccc(F)cc2)oc1NCc1ccc(F)cc1,inactive
14,Cc1ccnc(N2CCCC(C(=O)Nc3cc(F)ccc3C)C2)n1 (configuration not stated),inactive
15,CCCN(C(=O)c1nc2nccc(C)n2n1)c1c(N)n(Cc2ccccc2)c(=O)[nH]c1=O,inactive
16,COc1ccc(/C=C/CN2CCN(Cc3ccc(C)cc3)C(CCO)C2)cc1 (configuration not stated),inactive
17,CC(=O)c1ccc2c(ccc3ccccc32)c1,21.3 µM (active)
18,COc1cccc(/C=C/c2ccc3ccccc3n2)c1OC(C)=O,5.36 µM (active)
19,CCC1=NN2C(=N)/C(=C/c3cc(C)n(-c4ccccc4)c3C)C(=O)N=C2S1,26.9 µM (active)
20,O=S(=O)(/C=C/c1ccccc1)N1CCNCC1,inactive
21,Cc1cccc(NC(=O)C2CC(=O)OC23CCCC3)c1 (configuration not stated),inactive
22,CCC(=O)N1CCc2cc(Br)cc(S(=O)(=O)NCc3ccc(Cl)cc3)c21,inactive
23,Cc1ccc(Nc2nnc(SC(C)C(=O)NC3CC3)s2)cc1 (configuration not stated),inactive

# Source: PubChem BioAssay AID588342 (National Center for Advancing Translational Sciences (NCATS), 2011)
